Test results: PubChem BioAssay (NCATS)
Records with an inconclusive call do not appear. Activity calls are given as the source filed them. Unless noted, calls come from the whole dose curve; as a rule, active = well fitted curve in the direction sought with a large enough effect; inconclusive = small, poorly fitted or top-dose-only effect, or another doubt; inactive = no such curve, though single readings can be large; an effect the other way counts as inactive or inconclusive.

What was measured:
[1] = target: Lysosomal acid glucosylceramidase (Homo sapiens) (UniProt P04062); assay: Glucocerebrosidase-p2 (AID 348; in the data active = potency below about 10 µM; note: potency is the fitted concentration of half-maximal effect); details: purified GBA, blue fluorogenic substrate, 40 min
Sequence of Lysosomal acid glucosylceramidase (Homo sapiens) (P04062 whole entry, looked up): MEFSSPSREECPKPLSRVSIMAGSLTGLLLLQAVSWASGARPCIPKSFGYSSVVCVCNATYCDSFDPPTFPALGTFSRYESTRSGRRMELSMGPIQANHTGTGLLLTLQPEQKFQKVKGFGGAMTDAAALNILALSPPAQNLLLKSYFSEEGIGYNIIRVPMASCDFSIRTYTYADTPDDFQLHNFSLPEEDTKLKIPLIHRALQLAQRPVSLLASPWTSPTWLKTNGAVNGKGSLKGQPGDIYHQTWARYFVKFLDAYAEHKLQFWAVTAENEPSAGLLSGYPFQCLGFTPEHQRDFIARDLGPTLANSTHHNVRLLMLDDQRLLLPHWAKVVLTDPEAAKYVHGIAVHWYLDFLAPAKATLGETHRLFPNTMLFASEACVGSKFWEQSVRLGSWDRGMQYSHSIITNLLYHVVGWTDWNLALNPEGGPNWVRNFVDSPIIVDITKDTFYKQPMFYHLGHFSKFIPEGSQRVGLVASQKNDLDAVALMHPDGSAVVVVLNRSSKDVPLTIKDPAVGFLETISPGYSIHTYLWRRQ
In short: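 Normal human glucocerebrosidase (0.2 nM) with blue fluorogenic substrate (80 uM final) in citrate/phosphate pH 5.9 with 10mM sodium taurocholate, 0.01% tween-20; 40 min RT, NaOH/glycine stop; fluorescence Ex 365/Em 440; AC50 from a titration from 0.6 nM upwards.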

[2] = AP1 Signaling Pathway (AID 357; active = well fitted curve in either direction with a large enough effect, not every such curve was filed as active;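 note: ME-180 reporter cells stimulated with EGF at its EC50 level; % is set by controls: 0 for no effect and ±100 for the full control effect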); details: ME-180 AP-1-bla reporter, EGF-induced, beta-lactamase ratio, 5 h; at 7.69 µM (top of the series) unless noted
In short: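 A ratiometric CCF4 readout (405 nm excitation; 460 and 530 nm emission) quantified AP-1-driven beta-lactamase in ME-180 cells after 5 h with compound and EC50 EGF; AC50 values were derived for activators and inhibitors.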

[3] = Stat Signaling Pathway (AID 446; active = well fitted curve in either direction with a large enough effect, not every such curve was filed as active;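 note: ME-180 cervical cancer cells given 40 pM IL-6 alongside compound; SIE-controlled beta-lactamase reporter measured as 460/530 nm FRET emission ratio; % is set by controls: 0 for no effect and ±100 for the full control effect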); details: ME-180 (cervical carcinoma) SIE beta-lactamase reporter, IL-6 stimulated, 5 h; at 7.69 µM (top of the series) unless noted
In short: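 FRET read-out (405 nm excitation, 460/530 nm emission) of a beta-lactamase reporter under a STAT-inducible element in ME-180 cervical carcinoma cells. Cells with compound receive 40 pM IL-6 for 5 h. Values are normalised to AC90 stimulation and AC90 JAK-inhibitor controls.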

[4] = target: 3',5'-cyclic-AMP phosphodiesterase 4B (Homo sapiens) (UniProt Q07343); assay: qHTS Assay for Inhibitors of PDE-IV (AID 607; active = well fitted activation curve with a large enough effect in the main read-out, with a control signal flat, not every such curve was filed as active; note: % of control where 0% means no effect); details: HEK293 ACTOne CNG channel cells, membrane potential fluorescence; series mostly up to 22.9 µM
Sequence of 3',5'-cyclic-AMP phosphodiesterase 4B (Homo sapiens) (Q07343 whole entry, looked up): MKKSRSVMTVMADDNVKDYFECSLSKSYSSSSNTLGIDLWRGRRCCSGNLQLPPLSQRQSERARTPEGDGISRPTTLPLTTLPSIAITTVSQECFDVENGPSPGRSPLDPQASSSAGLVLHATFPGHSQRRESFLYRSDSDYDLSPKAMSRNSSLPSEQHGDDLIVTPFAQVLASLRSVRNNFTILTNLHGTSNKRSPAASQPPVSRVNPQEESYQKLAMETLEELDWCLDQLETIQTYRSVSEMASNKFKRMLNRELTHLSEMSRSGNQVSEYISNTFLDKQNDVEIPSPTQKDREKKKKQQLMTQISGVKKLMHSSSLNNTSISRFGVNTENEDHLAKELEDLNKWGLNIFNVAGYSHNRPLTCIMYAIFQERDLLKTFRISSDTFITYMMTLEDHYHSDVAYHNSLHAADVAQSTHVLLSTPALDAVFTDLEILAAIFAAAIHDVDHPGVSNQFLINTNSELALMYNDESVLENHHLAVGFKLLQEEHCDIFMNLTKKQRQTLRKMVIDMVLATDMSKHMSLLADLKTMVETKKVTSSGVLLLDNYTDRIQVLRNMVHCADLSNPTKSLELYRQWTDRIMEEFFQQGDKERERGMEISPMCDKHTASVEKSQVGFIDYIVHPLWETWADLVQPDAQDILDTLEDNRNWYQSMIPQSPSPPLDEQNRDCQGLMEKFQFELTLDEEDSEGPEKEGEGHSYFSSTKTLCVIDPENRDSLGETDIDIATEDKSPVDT
In short: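 Cell-based read-out of cAMP via a modified cyclic nucleotide-gated channel and membrane potential dye (535/590 nm) in HEK293 cells expressing PDE4 endogenously. Compounds tested up to 22.9 uM final; 100 uM RO 20-1724 reference.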

[5] = target: ATP-dependent 6-phosphofructokinase (Trypanosoma brucei brucei) (UniProt O15648); assay: qHTS Assay to Find Inhibitors of T. brucei phosphofructokinase: hit validation (AID 492961);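 note: luminescence reports ADP formed as PFK phosphorylates fructose-6-phosphate with ATP; % is set by controls: 0 for no effect and ±100 for the full control effect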; details: T. brucei PFK, ADP-Glo luminescence; series mostly up to 51.4 µM
Sequence of ATP-dependent 6-phosphofructokinase (Trypanosoma brucei brucei) (O15648 whole entry, looked up): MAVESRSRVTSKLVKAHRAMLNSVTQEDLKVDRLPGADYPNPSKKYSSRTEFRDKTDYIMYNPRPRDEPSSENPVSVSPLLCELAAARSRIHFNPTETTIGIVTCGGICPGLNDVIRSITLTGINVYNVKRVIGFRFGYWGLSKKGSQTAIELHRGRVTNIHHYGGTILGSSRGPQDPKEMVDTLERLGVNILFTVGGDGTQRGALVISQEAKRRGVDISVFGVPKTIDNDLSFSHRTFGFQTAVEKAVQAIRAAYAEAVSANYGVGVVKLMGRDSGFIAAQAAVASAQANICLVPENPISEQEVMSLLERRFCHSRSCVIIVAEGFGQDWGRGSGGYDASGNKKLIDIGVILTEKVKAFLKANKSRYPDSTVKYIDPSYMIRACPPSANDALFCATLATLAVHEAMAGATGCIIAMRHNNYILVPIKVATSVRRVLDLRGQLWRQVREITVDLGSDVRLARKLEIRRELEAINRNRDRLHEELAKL
In short: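 Measures ADP output of PFK (1.25 nM) at 0.1 mM ATP, 0.5 mM F6P, pH 8.0 TEA buffer with 5 mM MgCl2. No-enzyme wells define full inhibition; uninhibited enzyme wells define zero.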

[6] = target: Luciferin 4-monooxygenase (Photinus pyralis) (UniProt P08659); assay: Biochemical firefly luciferase enzyme assay for NPC (AID 624030);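 note: purified P. pyralis luciferase at 10 nM with luciferin and ATP substrate; 0% = DMSO and -100% = full luciferase inhibition by PTC124 control; nearly all actives have a fitted effect of over 70% in size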; details: purified P. pyralis luciferase, luminescence, 5 min; series mostly up to 58.6 µM
Sequence of Luciferin 4-monooxygenase (Photinus pyralis) (P08659 whole entry, looked up): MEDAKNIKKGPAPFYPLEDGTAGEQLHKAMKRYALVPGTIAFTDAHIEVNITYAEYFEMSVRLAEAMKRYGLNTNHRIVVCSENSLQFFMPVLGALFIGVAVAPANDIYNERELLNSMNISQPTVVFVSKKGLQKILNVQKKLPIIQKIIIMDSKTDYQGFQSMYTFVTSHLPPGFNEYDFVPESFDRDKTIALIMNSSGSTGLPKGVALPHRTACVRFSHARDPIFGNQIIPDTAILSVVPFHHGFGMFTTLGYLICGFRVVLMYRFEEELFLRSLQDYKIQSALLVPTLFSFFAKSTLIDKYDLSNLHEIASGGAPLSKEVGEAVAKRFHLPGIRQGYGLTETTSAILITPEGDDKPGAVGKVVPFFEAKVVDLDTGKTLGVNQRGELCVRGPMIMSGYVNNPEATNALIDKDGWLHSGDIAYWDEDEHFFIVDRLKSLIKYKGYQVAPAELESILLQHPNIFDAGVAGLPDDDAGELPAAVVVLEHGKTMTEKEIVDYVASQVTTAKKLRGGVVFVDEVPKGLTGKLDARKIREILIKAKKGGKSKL
In short: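 Direct inhibition of firefly luciferase enzyme (10 nM final, 50 mM Tris Acetate) assessed by luminescence within 5 minutes. Percent activity scaled between DMSO and PTC124 positive control, with concentration-effect curves classified by fit quality and response.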

[7] = S16 Schwann cell PMP22 intronic element firefly luciferase assay (AID 624032); details: S16 rat Schwann cells, PMP22 element FLuc, 24 h; series mostly up to 57.5 µM;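 note: plate controls were DMSO for no effect and PTC124 positive control mean for full effect; nearly all actives have a fitted effect of over 30% in size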
In short: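 Luciferase reporter of PMP22 intronic-element expression in stably transfected S16 rat Schwann cells, read by ONE-Glo luminescence after 24 h compound exposure at 37 C. Activity scaled between DMSO (0%) and positive-control PTC124; concentration-effect curves quality-classified.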

[8] = S16 Schwann cell PMP22 intronic element beta-lactamase assay (AID 624044; calls by dose curve;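 note: 0% = DMSO and -100% = potassium clavulanate positive control; nearly all actives have a fitted effect of over 15% in size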); details: S16 rat Schwann cells, PMP22 element beta-lactamase FRET, 24 h; series mostly up to 38.3 µM
In short: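 Beta-lactamase reporter under a PMP22 intronic regulatory element in stable S16 rat Schwann cells; 24 h compound exposure. 460 nm blue signal normalized between DMSO (0%) and potassium clavulanate, with 535 nm FRET tracking viability; curves classed by r2 and response.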

[9] = qHTS profiling for inhibitors of Plasmodium falciparum proliferation (AID 504749);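 note: 0% = DMSO vehicle and full inhibition = artemisinin control; nearly all actives have a fitted effect of over 60% in size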; details: P. falciparum in erythrocytes, SYBR Green DNA, 72 h, at 28.7 µM (top of the series)
In short: (§1)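 In a 72 h erythrocytic culture (37 C, humidified, 5% CO2) at 2.5% hematocrit and 0.3% starting parasitemia, compounds were tested; SYBR Green I in detergent lysis buffer stained parasite DNA overnight.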

3D7 = assay: as above; details: P. falciparum in erythrocytes, SYBR Green DNA, 72 h; series mostly up to 28.7 µM
In short: as §1

7G8 = assay: as above; details: P. falciparum in erythrocytes, SYBR Green DNA, 72 h; series mostly up to 28.7 µM
In short: as §1

AA1029 = assay: as above; details: P. falciparum in erythrocytes, SYBR Green DNA, 72 h; series mostly up to 28.7 µM
In short: as §1

AS120 = assay: as above; details: P. falciparum in erythrocytes, SYBR Green DNA, 72 h; series mostly up to 28.7 µM
In short: as §1

ATS189 = assay: as above; details: P. falciparum in erythrocytes, SYBR Green DNA, 72 h; series mostly up to 28.7 µM
In short: as §1

ATS95 = assay: as above; details: P. falciparum in erythrocytes, SYBR Green DNA, 72 h; series mostly up to 28.7 µM
In short: as §1

C2A = assay: as above; details: P. falciparum in erythrocytes, SYBR Green DNA, 72 h; series mostly up to 28.7 µM
In short: as §1

CP185 = assay: as above; details: P. falciparum in erythrocytes, SYBR Green DNA, 72 h; series mostly up to 28.7 µM
In short: as §1

CP191 = assay: as above; details: P. falciparum in erythrocytes, SYBR Green DNA, 72 h; series mostly up to 28.7 µM
In short: as §1

CP192 = assay: as above; details: P. falciparum in erythrocytes, SYBR Green DNA, 72 h; series mostly up to 28.7 µM
In short: as §1

CP194 = assay: as above; details: P. falciparum in erythrocytes, SYBR Green DNA, 72 h; series mostly up to 28.7 µM
In short: as §1

CP201 = assay: as above; details: P. falciparum in erythrocytes, SYBR Green DNA, 72 h; series mostly up to 28.7 µM
In short: as §1

CP203 = assay: as above; details: P. falciparum in erythrocytes, SYBR Green DNA, 72 h; series mostly up to 28.7 µM
In short: as §1

CP211 = assay: as above; details: P. falciparum in erythrocytes, SYBR Green DNA, 72 h; series mostly up to 28.7 µM
In short: as §1

CP215 = assay: as above; details: P. falciparum in erythrocytes, SYBR Green DNA, 72 h; series mostly up to 28.7 µM
In short: as §1

CP217 = assay: as above; details: P. falciparum in erythrocytes, SYBR Green DNA, 72 h; series mostly up to 28.7 µM
In short: as §1

CP237 = assay: as above; details: P. falciparum in erythrocytes, SYBR Green DNA, 72 h; series mostly up to 28.7 µM
In short: as §1

CP238 = assay: as above; details: P. falciparum in erythrocytes, SYBR Green DNA, 72 h; series mostly up to 28.7 µM
In short: as §1

CP247 = assay: as above; details: P. falciparum in erythrocytes, SYBR Green DNA, 72 h; series mostly up to 28.7 µM
In short: as §1

CP250 = assay: as above; details: P. falciparum in erythrocytes, SYBR Green DNA, 72 h; series mostly up to 28.7 µM
In short: as §1

CP252 = assay: as above; details: P. falciparum in erythrocytes, SYBR Green DNA, 72 h; series mostly up to 28.7 µM
In short: as §1

CP256 = assay: as above; details: P. falciparum in erythrocytes, SYBR Green DNA, 72 h; series mostly up to 28.7 µM
In short: as §1

CP260 = assay: as above; details: P. falciparum in erythrocytes, SYBR Green DNA, 72 h; series mostly up to 28.7 µM
In short: as §1

CP262 = assay: as above; details: P. falciparum in erythrocytes, SYBR Green DNA, 72 h; series mostly up to 28.7 µM
In short: as §1

CN1[C@@H]2CC(OC(=O)[C@@H](CO)c3ccccc3)C[C@@H]1[C@H]1O[C@H]12 (some centres undefined)
inactive: Potency [1] > 11.4 µM | activity change, negative = inhibition [2] 20.3% | activity, negative = inhibition [3] 6.14% | Potency [4] | outcome [5] | outcome [6] | Potency [7] | outcome [8] | activity, negative = inhibition ([9]; parasite line A) 11.4% | activity, negative = inhibition ([9]; parasite line B) 4.71% | Potency (3D7) | Potency (7G8) | Potency (AA1029) | Potency (AS120) | Potency (ATS189) | Potency (ATS95) | Potency (C2A) | Potency (CP185) | Potency (CP191) | Potency (CP192) | Potency (CP194) | Potency (CP201) | Potency (CP203) | Potency (CP211) | Potency (CP215) | Potency (CP217) | Potency (CP237) | Potency (CP238) | Potency (CP247) | Potency (CP250) | Potency (CP252) | Potency (CP256) | Potency (CP260) | Potency (CP262)
